A short description of assay [1]: qHTS assay to identify small molecule antagonists of the sonic hedgehog signaling (Shh) pathway (AID 1259369; calls by dose curve; further: nearly all actives have a fitted effect of over 45% in size). Summed up:
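Antagonist mode: compound added to 3T3 Gli1-Luc cells followed by conditioned-medium stimulation, 24 h at 37 C, 5% CO2. Inhibition taken as loss of Gli1-driven luciferase luminescence.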
For orientation: Quantitative high-throughput screening tests each substance at several concentrations.

The nature of assay [2]: qHTS assay to identify small molecule agonists of the estrogen receptor beta (ER-beta) signaling pathway - cell viability counter screen (AID 1259380). Further: nearly all actives have a fitted effect of over 30% in size. A digest of the protocol: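 Cell viability counter screen: CellTiter-Glo luminescence (30 min, room temperature) measured in the same wells as the beta-lactamase readout, after 16 hr compound exposure at 37C of ER-beta-bla HEK293T cells in 2% charcoal-stripped FBS medium.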

The nature of assay [3]: qHTS assay to identify small molecule agonists of the estrogen receptor alpha (ER-alpha) signaling pathway in the presence of an antagonist - cell viability counter screen (AID 1259386). Further: series mostly up to about 92 µM; nearly all actives have a fitted effect of over 30% in size. Summed up:
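Compounds tested at 15 concentrations for 22 h at 37C alongside 10.0nM (final) ICI-182,780 antagonist, in VM7Luc4E2 cells grown in phenol red-free, charcoal-stripped medium. Viability read by CellTiter-Fluor fluorescence after 1 h reagent incubation.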

Assay [4] concerns the target Progesterone receptor (Homo sapiens) (UniProt P06401). The assay can be described thus: qHTS assay to identify small molecule agonists of the progesterone receptor (PR) signaling pathway (AID 1346784; calls by dose curve; further: nearly all actives have a fitted effect of over 30% in size). Summed up: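 PR-UAS-bla HEK 293T cells (beta-lactamase reporter under UAS) in 2% charcoal-stripped FBS, dosed with 23 nL compound after 6 hr, incubated 16hr at 37C. LiveBLAzer B/G FRET substrate added, fluorescence read after 2 hours.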

Assay [5] has the same target. The assay can be described thus: qHTS assay to identify small molecule antagonists of the progesterone receptor (PR) signaling pathway (AID 1346795; active means well fitted inhibition curve with a large enough effect in the signal ratio in the repeat runs, not every such curve was filed as active; the % refers to the signal ratio; further: potency means the concentration at half of the fitted maximal effect). A digest of the protocol:
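PR-UAS-bla HEK293T cells with beta-lactamase reporter under UAS control, in 2% charcoal-stripped FBS, treated with compounds plus 1 nM promegestone (R5020, final) for 16 hr at 37C. Read-out: FRET beta-lactamase substrate fluorescence after 2 hr at room temperature.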

Assay [6] in a line: qHTS assay to identify small molecule antagonists of the progesterone receptor (PR) signaling pathway - cell viability counter screen (AID 1346798). Further: series mostly up to about 92 µM; nearly all actives have a fitted effect of over 50% in size. A digest of the protocol: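 PR-UAS-bla HEK293T cells, 3,000/well in 2% charcoal-stripped FBS medium, dosed with compounds plus R5020 agonist and incubated 16 h at 37C. Viability then measured in the same wells by CellTiter-Glo luminescence after 30 min at RT.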

Assay [7] in a line: qHTS assay to identify small molecule agonists of the progesterone receptor (PR) signaling pathway - cell viability counter screen (AID 1346799; calls by dose curve; further: nearly all actives have a fitted effect of over 45% in size). A digest of the protocol: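 Counter screen in the PR-UAS-bla HEK293T wells (2% charcoal-stripped FBS, 16 h compound exposure at 37 C) after the bla read. CellTiter-Glo added, 30 min at room temperature, luminescence read as cell viability.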

Assay [8] in a line: qHTS assay to identify small molecule antagonists of the TGF-beta/Smad signaling pathway - cell viability counter screen (AID 1346824). Further: nearly all actives have a fitted effect of over 50% in size. Summed up:
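Cytotoxicity counter-screen run in the same wells as the beta-lactamase Smad reporter read: CellTiter-Glo luminescence after 30 min at room temperature. HEK 293T SBE-bla cells had 5 hr compound exposure at 37 C with TGF-beta1 (0.25 ng/mL stock).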

Assay [9] is described as follows: qHTS assay to identify small molecule agonists of the TGF-beta/Smad signaling pathway - cell viability counter screen (AID 1346829). Further: top concentration of the series differs between compounds; nearly all actives have a fitted effect of over 45% in size. A digest of the protocol:
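Here the cytotoxicity of library compounds is measured in SBE-bla HEK 293T cells treated for 5 hr, using CellTiter-Glo added to wells already read for the beta-lactamase reporter.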

Assay [10] in a line: qHTS assay to identify small molecule agonists of the TGF-beta/Smad signaling pathway (AID 1346859; active means well fitted activation curve with a large enough effect in the signal ratio in the repeat runs, not every such curve was filed as active; the % refers to the signal ratio; further: series mostly up to about 77 µM). Summed up: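 SBE-bla HEK293T cells plated overnight, then compound exposure for 5 h at 37 C. Beta-lactamase reporter read with LiveBLAzer B/G FRET substrate after 2 h at room temperature, fluorescence at 405 nm excitation, 460/530 nm emission.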
In assay [11] the target is Thyrotropin-releasing hormone receptor (Homo sapiens) (UniProt P34981). The assay can be described thus: qHTS assay to identify small molecule antagonists of the thyrotropin-releasing hormone receptor (TRHR) signaling pathway (AID 1346877; active means well fitted inhibition curve with a large enough effect in the repeat runs, not every such curve was filed as active; further: series mostly up to about 51 µM). Summed up:
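Antagonist mode: after a 5 min room-temperature compound exposure, cells were stimulated with 1 nM (final) TRH. Dye-loaded TRHR-HEK293 cells were used, and calcium-dependent fluorescence was followed for 3 min, with 15-point titrations run in triplicate.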

Assay [12] shares this target. As to the kind of experiment: qHTS assay to identify small molecule agonists of the thyrotropin-releasing hormone receptor (TRHR) signaling pathway (AID 1346891; calls by dose curve; further: series mostly up to about 58 µM). Summed up: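 HEK293 cells expressing TRHR plated 18 h at 37 C/5% CO2, calcium dye-loaded 2 h at 37 C, then compound added (agonist mode); kinetic calcium fluorescence read 3 min at 1 s intervals; 15 concentrations in triplicate.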

The target in assay [13] is Estrogen receptor beta (Homo sapiens) (UniProt Q92731). As to the kind of experiment: qHTS assay to identify small molecule agonists of the estrogen receptor beta (ER-beta) signaling pathway (AID 1259377; active means well fitted activation curve with a large enough effect in the signal ratio in the repeat runs, not every such curve was filed as active; the % refers to the signal ratio). A digest of the protocol:
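ER-beta-UAS-bla HEK293T cells in medium with 2% charcoal-stripped FBS were exposed to compounds for 16 h at 37C. Beta-lactamase reporter activity was read as fluorescence after 2 h with LiveBLAzer B/G FRET substrate at room temperature.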

Assay [14] shares this target. As to the kind of experiment: qHTS assay to identify small molecule antagonists of the estrogen receptor beta (ER-beta) signaling pathway (AID 1259378; active means well fitted inhibition curve with a large enough effect in the signal ratio in the repeat runs, not every such curve was filed as active; the % refers to the signal ratio). Summed up:
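Antagonist mode: compounds added to beta-lactamase reporter HEK293T ER-beta-UAS cells stimulated with E2 (1nM final), 16 hr at 37C. LiveBLAzer B/G FRET substrate, 2 hours room temperature, fluorescence read-out.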

A short description of assay [15]: qHTS assay to identify small molecule agonists of the androgen receptor (AR) signaling pathway in the presence of an antagonist - cell viability counter screen (AID 1259379).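 Further: MDA-kb2 human breast cancer cells carrying an MMTV luciferase reporter; series mostly up to about 92 µM; nearly all actives have a fitted effect of over 25% in size.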 A digest of the protocol:
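Cytotoxicity counter-screen run in the same wells as the nilutamide-challenged (3.0 µM final) AR agonist assay in MDA-kb2 cells. Compounds tested at 15 concentrations for 16 h, 37 °C without CO2; CellTiter-Fluor fluorescence read.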

Assay [16] can be described thus: qHTS assay to identify small molecule antagonists of the estrogen receptor beta (ER-beta) signaling pathway - cell viability counter screen (AID 1259382).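 Further: HEK293T cells carrying ER-beta-UAS-bla reporter stimulated with estradiol; series mostly up to about 92 µM; nearly all actives have a fitted effect of over 55% in size.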 Summed up: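 Cytotoxicity was measured in the same wells by CellTiter-Glo luminescence after 30 min at room temperature. Cells were ER-beta-bla HEK293T in charcoal-stripped serum, given compound together with 1 nM E2 and incubated 16 h at 37C.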

Assay [17] is described as follows: qHTS assay to identify small molecule agonists or antagonists of the thyroid stimulating hormone receptor (TSHR) signaling pathway - wild type cell line counter screen (AID 1259384; calls by dose curve). A digest of the protocol: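 Counter screen in untransfected Hek293: compounds (15-point titration, triplicate) plus phosphodiesterase inhibitor Ro20-1724 added after 18 h plating; 30 min RT. Intracellular cAMP via competitive d2/cryptate immunoassay, 1 h incubation.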

For assay [18], the target named is Thyrotropin receptor (Homo sapiens) (UniProt P16473). As to the kind of experiment: qHTS assay to identify small molecule antagonists of the thyroid stimulating hormone receptor (TSHR) signaling pathway (AID 1259385; calls by dose curve; further: nearly all actives have a fitted effect of over 20% in size). A digest of the protocol:
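Antagonist mode: compound-treated TSHR-expressing HEK293 cells were stimulated with 1.5 ng/mL TSH (final) in presence of Ro20-1724 for 30 min at RT. HTRF cAMP detection after 1 h; each compound tested at 15 concentrations, triplicate.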

For assay [19], the target named is Estrogen receptor (Homo sapiens) (UniProt P03372). As to the kind of experiment: qHTS assay to identify small molecule agonists of the estrogen receptor alpha (ER-alpha) signaling pathway in the presence of an antagonist (AID 1259383; calls by dose curve; further: top concentration of the series differs between compounds; nearly all actives have a fitted effect of over 15% in size). Summed up: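 Agonist-mode confirmation run in the presence of 10.0nM (final) ICI-182,780 antagonist. The reporter was ERE-driven luciferase in VM7Luc4E2 cells, grown in charcoal-stripped serum. Cells were exposed to 15-concentration compound series for 22hr, then ONE-Glo luminescence was read.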

The target of assay [20] is Androgen receptor (Homo sapiens) (UniProt P10275). As to the kind of experiment: qHTS assay to identify small molecule agonists of the androgen receptor (AR) signaling pathway in the presence of an antagonist (AID 1259381; calls by dose curve; further: nearly all actives have a fitted effect of over 15% in size). Summed up: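 Agonist-mode confirmation run against 3.0 uM final nilutamide: compounds titrated at 15 concentrations onto MDA-kb2 MMTV-luciferase reporter cells. Luminescence measured with ONE-Glo following 16 hr incubation, 37C, 0% CO2.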

Values without a mark were called inactive. Inconclusive results are not listed. Calls of active or inactive are those of the source. Unless noted, the call rests on the fitted dose curve; in most records, active means well fitted curve in the direction sought with a large enough effect in the repeat runs; inconclusive means weak or mixed curves; inactive means no such curve, though single readings can be large; an effect the other way counts as inactive or inconclusive.

Thyrotropin receptor (Homo sapiens), sequence (P16473 whole entry, looked up): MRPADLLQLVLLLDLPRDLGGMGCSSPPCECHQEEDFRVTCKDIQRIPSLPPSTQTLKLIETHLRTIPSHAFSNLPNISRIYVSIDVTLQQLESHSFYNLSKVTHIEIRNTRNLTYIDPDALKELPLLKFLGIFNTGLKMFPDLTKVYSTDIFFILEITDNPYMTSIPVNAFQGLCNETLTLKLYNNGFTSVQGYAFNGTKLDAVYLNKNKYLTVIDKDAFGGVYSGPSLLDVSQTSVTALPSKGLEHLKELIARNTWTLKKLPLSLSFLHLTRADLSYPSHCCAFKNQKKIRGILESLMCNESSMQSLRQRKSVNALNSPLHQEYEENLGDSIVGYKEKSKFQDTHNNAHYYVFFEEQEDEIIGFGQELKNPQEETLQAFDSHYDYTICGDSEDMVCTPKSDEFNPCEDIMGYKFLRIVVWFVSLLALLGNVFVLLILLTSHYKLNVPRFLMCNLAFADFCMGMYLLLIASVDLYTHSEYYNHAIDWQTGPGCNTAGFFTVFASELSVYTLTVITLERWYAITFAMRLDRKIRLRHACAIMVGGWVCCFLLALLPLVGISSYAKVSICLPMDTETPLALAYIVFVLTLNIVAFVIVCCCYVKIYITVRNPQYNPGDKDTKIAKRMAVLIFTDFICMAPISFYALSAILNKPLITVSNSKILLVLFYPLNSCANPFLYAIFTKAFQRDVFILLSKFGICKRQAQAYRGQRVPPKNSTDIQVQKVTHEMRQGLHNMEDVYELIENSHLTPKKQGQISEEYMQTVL
Progesterone receptor (Homo sapiens), sequence (P06401 whole entry, looked up): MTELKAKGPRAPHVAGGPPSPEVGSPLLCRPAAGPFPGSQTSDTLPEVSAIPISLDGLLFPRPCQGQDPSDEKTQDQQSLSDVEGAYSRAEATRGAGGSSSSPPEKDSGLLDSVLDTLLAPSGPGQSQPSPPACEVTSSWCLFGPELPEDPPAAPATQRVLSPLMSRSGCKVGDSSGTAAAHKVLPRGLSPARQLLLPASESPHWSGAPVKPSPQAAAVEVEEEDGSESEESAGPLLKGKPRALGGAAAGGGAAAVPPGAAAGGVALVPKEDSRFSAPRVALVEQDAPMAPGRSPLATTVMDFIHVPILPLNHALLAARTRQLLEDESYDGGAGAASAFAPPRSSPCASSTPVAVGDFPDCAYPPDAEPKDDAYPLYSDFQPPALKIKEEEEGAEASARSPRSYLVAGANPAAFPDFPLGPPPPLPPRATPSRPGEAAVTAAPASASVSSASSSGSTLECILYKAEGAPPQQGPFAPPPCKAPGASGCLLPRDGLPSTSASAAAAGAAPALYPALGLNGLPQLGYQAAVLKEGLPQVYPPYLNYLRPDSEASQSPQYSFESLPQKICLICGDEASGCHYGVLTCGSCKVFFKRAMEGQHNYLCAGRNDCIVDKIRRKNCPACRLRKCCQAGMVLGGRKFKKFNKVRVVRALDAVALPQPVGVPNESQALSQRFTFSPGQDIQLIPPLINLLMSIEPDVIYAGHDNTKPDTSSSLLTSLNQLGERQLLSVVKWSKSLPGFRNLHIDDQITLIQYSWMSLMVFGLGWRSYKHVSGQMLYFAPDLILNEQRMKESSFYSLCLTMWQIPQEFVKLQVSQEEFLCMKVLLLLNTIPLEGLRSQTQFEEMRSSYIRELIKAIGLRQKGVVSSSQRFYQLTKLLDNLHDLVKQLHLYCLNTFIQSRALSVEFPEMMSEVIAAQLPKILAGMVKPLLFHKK
Thyrotropin-releasing hormone receptor (Homo sapiens), sequence (P34981 whole entry, looked up): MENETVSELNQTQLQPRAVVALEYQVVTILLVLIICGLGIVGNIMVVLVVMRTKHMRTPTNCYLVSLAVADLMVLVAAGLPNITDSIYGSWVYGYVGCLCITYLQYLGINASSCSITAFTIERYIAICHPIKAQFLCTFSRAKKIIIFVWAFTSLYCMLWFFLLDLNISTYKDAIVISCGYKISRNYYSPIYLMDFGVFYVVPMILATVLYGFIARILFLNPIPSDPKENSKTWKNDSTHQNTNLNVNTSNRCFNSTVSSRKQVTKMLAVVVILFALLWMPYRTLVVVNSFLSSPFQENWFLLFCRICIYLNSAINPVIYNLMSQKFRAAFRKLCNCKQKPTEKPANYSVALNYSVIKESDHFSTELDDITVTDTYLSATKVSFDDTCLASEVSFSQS
Estrogen receptor beta (Homo sapiens), sequence (Q92731 whole entry, looked up): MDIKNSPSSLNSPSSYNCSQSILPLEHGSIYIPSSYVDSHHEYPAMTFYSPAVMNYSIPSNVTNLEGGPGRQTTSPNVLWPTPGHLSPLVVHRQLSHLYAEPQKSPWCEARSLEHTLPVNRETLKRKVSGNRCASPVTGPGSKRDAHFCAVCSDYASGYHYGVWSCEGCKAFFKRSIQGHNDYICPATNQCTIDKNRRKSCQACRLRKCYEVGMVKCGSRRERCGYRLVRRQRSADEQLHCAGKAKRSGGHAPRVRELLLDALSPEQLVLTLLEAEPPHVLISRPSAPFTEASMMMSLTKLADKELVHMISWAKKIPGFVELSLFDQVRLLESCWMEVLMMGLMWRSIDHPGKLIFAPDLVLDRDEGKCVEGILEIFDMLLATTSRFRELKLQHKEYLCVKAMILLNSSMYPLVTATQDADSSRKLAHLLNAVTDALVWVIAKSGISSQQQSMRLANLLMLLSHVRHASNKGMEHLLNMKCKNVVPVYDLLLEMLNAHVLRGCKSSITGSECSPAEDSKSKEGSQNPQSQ
Estrogen receptor (Homo sapiens), sequence (P03372 whole entry, looked up): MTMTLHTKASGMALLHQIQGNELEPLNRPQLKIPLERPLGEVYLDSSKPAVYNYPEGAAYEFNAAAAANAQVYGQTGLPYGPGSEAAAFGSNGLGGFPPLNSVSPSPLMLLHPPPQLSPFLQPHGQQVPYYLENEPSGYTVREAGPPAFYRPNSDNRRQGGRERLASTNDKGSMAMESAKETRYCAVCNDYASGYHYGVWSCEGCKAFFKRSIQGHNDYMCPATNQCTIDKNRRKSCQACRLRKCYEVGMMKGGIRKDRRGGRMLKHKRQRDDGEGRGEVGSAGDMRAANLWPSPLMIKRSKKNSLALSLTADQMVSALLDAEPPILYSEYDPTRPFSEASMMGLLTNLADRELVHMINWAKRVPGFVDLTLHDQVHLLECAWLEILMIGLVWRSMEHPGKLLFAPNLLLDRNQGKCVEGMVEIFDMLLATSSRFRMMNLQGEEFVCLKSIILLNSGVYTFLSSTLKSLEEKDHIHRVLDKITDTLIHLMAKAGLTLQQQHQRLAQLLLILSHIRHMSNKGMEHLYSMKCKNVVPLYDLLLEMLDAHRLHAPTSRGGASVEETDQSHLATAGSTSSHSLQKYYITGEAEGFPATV
Androgen receptor (Homo sapiens), sequence (P10275 whole entry, looked up): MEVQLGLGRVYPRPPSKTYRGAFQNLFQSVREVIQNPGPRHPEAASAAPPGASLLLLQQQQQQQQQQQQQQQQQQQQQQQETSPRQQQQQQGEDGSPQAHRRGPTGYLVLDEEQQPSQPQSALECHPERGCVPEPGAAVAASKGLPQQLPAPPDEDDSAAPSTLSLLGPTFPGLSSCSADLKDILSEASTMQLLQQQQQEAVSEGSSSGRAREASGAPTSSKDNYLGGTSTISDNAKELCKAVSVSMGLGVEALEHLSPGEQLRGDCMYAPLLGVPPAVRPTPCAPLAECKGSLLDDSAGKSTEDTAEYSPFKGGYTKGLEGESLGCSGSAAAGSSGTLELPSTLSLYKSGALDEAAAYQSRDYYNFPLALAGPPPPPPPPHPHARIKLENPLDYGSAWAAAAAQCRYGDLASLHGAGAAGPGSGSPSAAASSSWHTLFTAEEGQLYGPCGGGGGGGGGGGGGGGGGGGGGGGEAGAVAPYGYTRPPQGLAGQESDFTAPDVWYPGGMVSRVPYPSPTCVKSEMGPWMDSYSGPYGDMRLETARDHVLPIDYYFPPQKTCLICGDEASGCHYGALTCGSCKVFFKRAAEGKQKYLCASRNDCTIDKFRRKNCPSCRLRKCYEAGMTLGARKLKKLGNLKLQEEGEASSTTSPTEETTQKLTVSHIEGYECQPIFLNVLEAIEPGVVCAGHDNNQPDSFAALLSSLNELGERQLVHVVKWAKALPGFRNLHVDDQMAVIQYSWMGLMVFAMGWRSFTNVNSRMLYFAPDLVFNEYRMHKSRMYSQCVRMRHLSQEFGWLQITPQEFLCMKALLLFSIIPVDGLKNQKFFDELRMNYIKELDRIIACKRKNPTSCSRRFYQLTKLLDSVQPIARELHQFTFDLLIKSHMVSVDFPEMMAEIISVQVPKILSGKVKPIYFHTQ

Turning to `CC(C(=O)O)c1cccc(Oc2ccccc2)c1` (stereo not given), the Potency result in assay [1], in assay [2], in [3], in assay [4], in assay [5] and in assay [6] was “inactive” each time. Besides, the Potency result in [7] and in [12] was “inactive” each time. In addition, the compound was classed as inactive in assay [8], in assay [9], in assay [10] and in assay [11].
`C1CCC2=NCCCN2CC1`: the Potency result in assay [13], in assay [14], in assay [15], in [2], in assay [3] and in assay [4] was “inactive” throughout. Moreover, the Potency entry in assay [5], in assay [6] and in assay [7] was “inactive” throughout. For the same compound, the compound was classed as inactive in [16], in [17], in assay [18], in [8], in assay [9] and in assay [10].
With `COc1c(N2CCNC(C)C2)c(F)cc2c(=O)c(C(=O)O)cn(C3CC3)c12` (stereo not given), the Potency result in assay [13], in assay [14], in [15], in [2], in assay [3] and in [4] was “inactive” in each case. For the same compound, the Potency entry in assay [5], in assay [6], in assay [7] and in [12] was “inactive” in each case. The call in assay [16], in assay [8], in [9], in assay [10] and in assay [11] was inactive.
For the compound `CC1=NS(=O)(=O)c2cc(Cl)ccc2N1`, the Potency entry in assay [1], in assay [2], in assay [3], in assay [4], in assay [5] and in assay [6] was “inactive” in each case. Also, in [7], the Potency result was “inactive”. For the same compound, the compound was classed as inactive in assay [16], in assay [19], in [17], in [18], in assay [8] and in [9]. Moreover, the call in assay [10] was inactive.
For the compound `C=C(C)C(=O)OCC1CCCO1` (stereo not given), the Potency result in assay [13], in assay [14], in assay [15], in assay [2], in assay [3] and in assay [4] was “inactive” in each case. Also, the Potency result in assay [5], in assay [6], in assay [7] and in assay [12] was “inactive” in each case. The compound was called inactive in [16], in assay [8], in [9], in [10] and in assay [11].
As for `CN(C)C(=O)Oc1cccc([N+](C)(C)C)c1`, the Potency entry in assay [1], in assay [2], in assay [3], in [5], in [6] and in assay [7] was “inactive” each time. In assay [12], the Potency entry is “inactive”. Also, the call in assay [16], in [19], in assay [17], in assay [18], in assay [8] and in assay [9] was inactive. Moreover, the result in assay [10] and in [11] was inactive.
In the case of `CCN1CCOCC1`, the Potency result in assay [13], in assay [14], in assay [15], in assay [2], in [3] and in [4] was “inactive” throughout. Besides, the Potency result in assay [5], in [6], in [7] and in assay [12] was “inactive” in each case. Further, the outcome in [8], in assay [9], in assay [10] and in assay [11] was inactive.
For `COC(=O)Nc1ccc(Cl)c(Cl)c1`, the Potency entry in [13], in [14], in [15], in [2], in [20] and in [3] was “inactive” throughout. For the same compound, the Potency result in [4], in assay [6] and in [12] was “inactive” each time. In addition, the result in [16], in assay [18], in assay [8], in [10] and in assay [11] was inactive. Also, in [5], the Potency was 30.5 µM (active).

Values taken from PubChem BioAssay (Tox21).
